Laboratory results taken from ChEMBL document CHEMBL1961873, “Compounds: GSK PKIS; Assays: Nanosyn kinase panel” (2012).

Key:
[1] = target: T1, Inhibitor of nuclear factor kappa-B kinase subunit epsilon (Homo sapiens) (UniProt Q14164); conditions: at 1 µM;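 further: reported values are averaged percent inhibition figures against human IKKε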
T1 sequence (whole entry): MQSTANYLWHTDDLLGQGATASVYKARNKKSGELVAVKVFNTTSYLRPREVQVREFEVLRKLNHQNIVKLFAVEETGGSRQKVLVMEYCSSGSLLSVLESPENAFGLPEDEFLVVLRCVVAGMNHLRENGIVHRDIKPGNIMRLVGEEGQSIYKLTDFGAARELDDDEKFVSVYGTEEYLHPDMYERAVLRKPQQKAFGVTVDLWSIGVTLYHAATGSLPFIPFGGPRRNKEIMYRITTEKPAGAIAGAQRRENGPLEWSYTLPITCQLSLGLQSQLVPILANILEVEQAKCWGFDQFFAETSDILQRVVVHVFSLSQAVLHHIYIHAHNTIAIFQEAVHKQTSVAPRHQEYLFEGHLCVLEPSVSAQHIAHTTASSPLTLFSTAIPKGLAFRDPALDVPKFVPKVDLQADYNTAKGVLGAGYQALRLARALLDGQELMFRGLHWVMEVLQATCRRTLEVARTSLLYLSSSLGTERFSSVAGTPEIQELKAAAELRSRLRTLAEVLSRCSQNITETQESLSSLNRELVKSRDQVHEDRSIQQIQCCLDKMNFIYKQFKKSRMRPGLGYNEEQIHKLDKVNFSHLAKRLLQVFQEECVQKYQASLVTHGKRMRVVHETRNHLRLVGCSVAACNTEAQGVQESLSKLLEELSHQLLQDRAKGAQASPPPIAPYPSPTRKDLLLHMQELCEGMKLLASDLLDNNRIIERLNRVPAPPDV

[2] = target: T2, Serine/threonine-protein kinase Nek1 (Homo sapiens) (UniProt Q96PY6); conditions: at 0.1 µM
T2 sequence (whole entry): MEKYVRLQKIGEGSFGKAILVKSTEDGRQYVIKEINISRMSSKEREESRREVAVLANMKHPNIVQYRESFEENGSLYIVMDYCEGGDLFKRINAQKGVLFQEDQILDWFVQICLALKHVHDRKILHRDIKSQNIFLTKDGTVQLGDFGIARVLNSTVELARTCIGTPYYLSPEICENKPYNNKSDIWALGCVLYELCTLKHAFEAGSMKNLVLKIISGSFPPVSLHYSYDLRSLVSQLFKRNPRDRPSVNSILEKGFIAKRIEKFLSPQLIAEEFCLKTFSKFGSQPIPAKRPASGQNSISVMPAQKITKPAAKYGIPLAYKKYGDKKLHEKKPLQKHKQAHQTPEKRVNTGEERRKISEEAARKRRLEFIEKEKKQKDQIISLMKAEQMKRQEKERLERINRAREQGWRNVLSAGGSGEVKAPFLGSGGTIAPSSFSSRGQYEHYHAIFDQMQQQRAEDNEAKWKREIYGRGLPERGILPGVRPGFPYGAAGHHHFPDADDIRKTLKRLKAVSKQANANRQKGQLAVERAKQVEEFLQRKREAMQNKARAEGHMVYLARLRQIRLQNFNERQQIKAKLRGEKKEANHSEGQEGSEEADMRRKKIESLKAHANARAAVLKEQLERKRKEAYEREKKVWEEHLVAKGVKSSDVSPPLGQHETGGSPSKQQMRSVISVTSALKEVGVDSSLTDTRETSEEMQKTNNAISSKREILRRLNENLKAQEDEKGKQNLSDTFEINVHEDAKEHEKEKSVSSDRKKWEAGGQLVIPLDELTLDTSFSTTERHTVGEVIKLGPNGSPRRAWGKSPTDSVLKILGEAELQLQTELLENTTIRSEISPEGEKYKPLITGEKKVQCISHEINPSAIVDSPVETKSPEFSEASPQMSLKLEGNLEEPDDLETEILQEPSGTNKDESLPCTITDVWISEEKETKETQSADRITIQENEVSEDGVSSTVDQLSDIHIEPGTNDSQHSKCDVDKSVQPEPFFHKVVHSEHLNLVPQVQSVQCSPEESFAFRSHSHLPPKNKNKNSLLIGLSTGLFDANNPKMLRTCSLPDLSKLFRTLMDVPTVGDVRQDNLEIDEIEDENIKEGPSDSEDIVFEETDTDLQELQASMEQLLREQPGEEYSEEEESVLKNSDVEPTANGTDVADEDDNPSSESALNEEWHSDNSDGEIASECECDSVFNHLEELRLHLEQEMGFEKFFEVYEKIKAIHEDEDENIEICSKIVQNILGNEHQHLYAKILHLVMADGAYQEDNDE

[3] = target: T2, Serine/threonine-protein kinase Nek1 (Homo sapiens); conditions: at 1 µM
[4] = target: T3, Serine/threonine-protein kinase Nek2 (Homo sapiens) (UniProt P51955); conditions: at 0.1 µM
T3 sequence (whole entry): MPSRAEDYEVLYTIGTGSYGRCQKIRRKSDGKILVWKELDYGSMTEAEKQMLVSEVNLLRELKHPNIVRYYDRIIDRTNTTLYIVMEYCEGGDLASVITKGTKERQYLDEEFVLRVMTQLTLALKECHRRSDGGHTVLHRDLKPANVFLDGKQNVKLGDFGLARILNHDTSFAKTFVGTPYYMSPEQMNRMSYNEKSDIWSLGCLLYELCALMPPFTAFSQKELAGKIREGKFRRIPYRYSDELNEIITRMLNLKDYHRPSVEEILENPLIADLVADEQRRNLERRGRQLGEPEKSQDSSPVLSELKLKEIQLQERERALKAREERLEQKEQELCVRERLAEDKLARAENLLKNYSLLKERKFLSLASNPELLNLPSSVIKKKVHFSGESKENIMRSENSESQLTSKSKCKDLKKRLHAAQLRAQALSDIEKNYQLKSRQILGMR

[5] = target: T3, Serine/threonine-protein kinase Nek2 (Homo sapiens); conditions: at 1 µM
[6] = target: Serine/threonine-protein kinase Nek6 (Homo sapiens) (UniProt Q9HC98); conditions: at 0.1 µM
Serine/threonine-protein kinase Nek6 (Homo sapiens), sequence (Q9HC98 whole entry): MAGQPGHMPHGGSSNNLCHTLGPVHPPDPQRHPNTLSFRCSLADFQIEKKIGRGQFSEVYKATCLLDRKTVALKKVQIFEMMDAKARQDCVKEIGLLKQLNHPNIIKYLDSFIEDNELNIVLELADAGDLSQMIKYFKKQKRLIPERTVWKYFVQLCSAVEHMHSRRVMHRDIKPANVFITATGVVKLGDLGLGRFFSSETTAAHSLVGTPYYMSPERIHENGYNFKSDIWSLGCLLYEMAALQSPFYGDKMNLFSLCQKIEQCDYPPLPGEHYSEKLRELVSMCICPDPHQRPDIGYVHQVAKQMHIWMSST

[7] = target: Serine/threonine-protein kinase Nek6 (Homo sapiens) (UniProt Q9HC98); conditions: at 1 µM
[8] = target: Serine/threonine-protein kinase Nek7 (Homo sapiens) (UniProt Q8TDX7); conditions: at 0.1 µM
Serine/threonine-protein kinase Nek7 (Homo sapiens), sequence (Q8TDX7 whole entry, looked up): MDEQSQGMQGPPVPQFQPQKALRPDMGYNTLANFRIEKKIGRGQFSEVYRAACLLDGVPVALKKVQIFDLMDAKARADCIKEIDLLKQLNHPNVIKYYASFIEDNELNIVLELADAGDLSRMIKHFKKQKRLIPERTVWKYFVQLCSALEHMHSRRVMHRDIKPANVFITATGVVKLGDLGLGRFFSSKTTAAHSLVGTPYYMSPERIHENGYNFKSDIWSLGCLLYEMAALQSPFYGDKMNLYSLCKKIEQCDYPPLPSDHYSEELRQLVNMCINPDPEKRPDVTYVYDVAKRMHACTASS

[9] = target: Serine/threonine-protein kinase Nek7 (Homo sapiens) (UniProt Q8TDX7); conditions: at 1 µM
[10] = target: T4, Serine/threonine-protein kinase Nek9 (Homo sapiens) (UniProt Q8TD19); conditions: at 0.1 µM
T4 sequence (whole entry): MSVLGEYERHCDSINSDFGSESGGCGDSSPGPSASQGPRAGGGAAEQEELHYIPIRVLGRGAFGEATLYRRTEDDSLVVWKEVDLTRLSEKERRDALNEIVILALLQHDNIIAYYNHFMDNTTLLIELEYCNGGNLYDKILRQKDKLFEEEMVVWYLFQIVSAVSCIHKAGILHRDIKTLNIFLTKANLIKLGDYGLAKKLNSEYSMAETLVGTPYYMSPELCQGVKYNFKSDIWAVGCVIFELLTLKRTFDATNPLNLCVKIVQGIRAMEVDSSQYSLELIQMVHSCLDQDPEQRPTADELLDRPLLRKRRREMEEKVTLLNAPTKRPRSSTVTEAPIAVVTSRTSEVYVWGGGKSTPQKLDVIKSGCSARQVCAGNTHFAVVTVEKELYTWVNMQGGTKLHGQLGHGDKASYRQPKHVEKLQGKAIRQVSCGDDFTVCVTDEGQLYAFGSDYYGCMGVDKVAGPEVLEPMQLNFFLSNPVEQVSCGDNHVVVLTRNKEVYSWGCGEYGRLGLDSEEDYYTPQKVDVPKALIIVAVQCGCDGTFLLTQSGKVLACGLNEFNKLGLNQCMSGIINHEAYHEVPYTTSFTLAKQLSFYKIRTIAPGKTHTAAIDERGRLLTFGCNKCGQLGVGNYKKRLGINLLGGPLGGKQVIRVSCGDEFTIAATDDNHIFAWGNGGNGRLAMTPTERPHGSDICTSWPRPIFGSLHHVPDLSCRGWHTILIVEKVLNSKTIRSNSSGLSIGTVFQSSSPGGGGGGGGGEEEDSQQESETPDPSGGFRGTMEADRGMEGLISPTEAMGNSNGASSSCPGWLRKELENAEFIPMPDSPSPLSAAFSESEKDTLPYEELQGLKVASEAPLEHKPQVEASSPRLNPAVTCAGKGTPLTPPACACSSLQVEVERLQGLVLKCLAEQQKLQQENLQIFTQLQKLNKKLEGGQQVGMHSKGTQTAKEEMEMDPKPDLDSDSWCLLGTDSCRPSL

[11] = target: T4, Serine/threonine-protein kinase Nek9 (Homo sapiens); conditions: at 1 µM
[12] = target: Serine/threonine-protein kinase PLK1 (Homo sapiens) (UniProt P53350); conditions: at 0.1 µM
Serine/threonine-protein kinase PLK1 (Homo sapiens), sequence (P53350 whole entry): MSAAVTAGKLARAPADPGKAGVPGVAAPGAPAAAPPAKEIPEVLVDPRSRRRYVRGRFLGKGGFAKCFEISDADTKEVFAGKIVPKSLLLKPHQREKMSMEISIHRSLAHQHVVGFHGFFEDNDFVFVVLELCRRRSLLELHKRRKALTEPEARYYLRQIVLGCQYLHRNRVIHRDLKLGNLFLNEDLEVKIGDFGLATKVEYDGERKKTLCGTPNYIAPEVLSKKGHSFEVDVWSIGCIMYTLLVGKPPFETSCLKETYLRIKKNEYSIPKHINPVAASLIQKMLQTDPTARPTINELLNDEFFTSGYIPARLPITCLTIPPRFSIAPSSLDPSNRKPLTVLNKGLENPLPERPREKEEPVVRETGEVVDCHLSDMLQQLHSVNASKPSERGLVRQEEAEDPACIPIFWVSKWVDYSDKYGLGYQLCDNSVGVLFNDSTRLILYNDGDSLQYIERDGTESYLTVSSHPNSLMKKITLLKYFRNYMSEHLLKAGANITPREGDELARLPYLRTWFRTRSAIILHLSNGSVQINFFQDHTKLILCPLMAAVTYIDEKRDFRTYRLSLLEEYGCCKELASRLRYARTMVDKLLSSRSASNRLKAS

[13] = target: Serine/threonine-protein kinase PLK1 (Homo sapiens) (UniProt P53350); conditions: at 1 µM
[14] = target: T5, Dual specificity protein kinase TTK (Homo sapiens) (UniProt P33981); conditions: at 0.1 µM
T5 sequence (whole entry): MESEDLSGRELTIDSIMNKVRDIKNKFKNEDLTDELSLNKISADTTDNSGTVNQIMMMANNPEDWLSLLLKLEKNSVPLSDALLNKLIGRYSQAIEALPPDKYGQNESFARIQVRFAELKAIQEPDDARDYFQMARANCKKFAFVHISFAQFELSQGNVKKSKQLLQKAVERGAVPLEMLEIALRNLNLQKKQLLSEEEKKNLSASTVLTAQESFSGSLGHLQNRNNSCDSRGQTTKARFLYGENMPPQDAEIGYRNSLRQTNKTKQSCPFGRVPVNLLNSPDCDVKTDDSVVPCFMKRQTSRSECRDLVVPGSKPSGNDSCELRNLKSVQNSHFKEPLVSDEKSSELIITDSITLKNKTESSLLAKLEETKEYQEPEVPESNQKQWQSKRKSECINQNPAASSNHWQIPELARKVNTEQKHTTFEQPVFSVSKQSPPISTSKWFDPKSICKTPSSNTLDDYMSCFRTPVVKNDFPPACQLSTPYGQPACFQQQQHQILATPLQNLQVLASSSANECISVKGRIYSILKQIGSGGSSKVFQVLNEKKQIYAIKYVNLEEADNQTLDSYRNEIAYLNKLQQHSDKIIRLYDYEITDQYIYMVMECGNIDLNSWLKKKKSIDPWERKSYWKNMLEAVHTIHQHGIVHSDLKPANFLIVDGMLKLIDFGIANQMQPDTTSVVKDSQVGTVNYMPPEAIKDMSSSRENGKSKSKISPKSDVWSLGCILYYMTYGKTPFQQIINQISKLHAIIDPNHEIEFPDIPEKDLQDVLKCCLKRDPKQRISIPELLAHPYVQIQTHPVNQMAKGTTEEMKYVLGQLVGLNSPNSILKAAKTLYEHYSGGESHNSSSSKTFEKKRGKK

[15] = tested on: T6, Receptor-type tyrosine-protein kinase FLT3 (Homo sapiens), P36888 [D835Y]; conditions: at 1 µM
T6 sequence (whole entry): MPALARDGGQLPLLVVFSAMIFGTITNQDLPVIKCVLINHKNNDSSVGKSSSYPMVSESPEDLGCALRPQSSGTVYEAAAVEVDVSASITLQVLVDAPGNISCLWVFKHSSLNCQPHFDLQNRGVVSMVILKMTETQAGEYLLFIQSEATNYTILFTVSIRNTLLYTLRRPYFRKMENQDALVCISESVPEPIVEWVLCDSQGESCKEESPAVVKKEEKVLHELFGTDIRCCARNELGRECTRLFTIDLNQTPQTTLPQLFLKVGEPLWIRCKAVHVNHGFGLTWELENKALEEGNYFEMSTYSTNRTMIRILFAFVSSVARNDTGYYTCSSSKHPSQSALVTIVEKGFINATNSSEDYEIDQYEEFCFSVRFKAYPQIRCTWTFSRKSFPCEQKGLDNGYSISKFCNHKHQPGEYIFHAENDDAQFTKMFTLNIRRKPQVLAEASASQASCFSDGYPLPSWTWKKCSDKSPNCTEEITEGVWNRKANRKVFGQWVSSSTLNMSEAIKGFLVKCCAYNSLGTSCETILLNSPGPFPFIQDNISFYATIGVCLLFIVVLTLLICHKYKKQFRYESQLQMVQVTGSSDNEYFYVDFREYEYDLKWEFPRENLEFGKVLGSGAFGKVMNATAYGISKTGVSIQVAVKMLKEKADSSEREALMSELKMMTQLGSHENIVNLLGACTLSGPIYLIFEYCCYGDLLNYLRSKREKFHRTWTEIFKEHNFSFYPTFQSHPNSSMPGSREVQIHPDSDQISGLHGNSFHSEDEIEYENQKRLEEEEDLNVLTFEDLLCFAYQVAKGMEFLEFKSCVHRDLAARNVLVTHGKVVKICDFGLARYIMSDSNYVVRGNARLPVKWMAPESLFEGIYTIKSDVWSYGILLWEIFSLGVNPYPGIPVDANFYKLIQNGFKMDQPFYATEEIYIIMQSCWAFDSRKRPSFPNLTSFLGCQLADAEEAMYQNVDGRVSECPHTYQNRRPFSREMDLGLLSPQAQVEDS

[16] = target: Vascular endothelial growth factor receptor 3 (Homo sapiens) (UniProt P35916); conditions: at 0.1 µM
Vascular endothelial growth factor receptor 3 (Homo sapiens), sequence (P35916 whole entry): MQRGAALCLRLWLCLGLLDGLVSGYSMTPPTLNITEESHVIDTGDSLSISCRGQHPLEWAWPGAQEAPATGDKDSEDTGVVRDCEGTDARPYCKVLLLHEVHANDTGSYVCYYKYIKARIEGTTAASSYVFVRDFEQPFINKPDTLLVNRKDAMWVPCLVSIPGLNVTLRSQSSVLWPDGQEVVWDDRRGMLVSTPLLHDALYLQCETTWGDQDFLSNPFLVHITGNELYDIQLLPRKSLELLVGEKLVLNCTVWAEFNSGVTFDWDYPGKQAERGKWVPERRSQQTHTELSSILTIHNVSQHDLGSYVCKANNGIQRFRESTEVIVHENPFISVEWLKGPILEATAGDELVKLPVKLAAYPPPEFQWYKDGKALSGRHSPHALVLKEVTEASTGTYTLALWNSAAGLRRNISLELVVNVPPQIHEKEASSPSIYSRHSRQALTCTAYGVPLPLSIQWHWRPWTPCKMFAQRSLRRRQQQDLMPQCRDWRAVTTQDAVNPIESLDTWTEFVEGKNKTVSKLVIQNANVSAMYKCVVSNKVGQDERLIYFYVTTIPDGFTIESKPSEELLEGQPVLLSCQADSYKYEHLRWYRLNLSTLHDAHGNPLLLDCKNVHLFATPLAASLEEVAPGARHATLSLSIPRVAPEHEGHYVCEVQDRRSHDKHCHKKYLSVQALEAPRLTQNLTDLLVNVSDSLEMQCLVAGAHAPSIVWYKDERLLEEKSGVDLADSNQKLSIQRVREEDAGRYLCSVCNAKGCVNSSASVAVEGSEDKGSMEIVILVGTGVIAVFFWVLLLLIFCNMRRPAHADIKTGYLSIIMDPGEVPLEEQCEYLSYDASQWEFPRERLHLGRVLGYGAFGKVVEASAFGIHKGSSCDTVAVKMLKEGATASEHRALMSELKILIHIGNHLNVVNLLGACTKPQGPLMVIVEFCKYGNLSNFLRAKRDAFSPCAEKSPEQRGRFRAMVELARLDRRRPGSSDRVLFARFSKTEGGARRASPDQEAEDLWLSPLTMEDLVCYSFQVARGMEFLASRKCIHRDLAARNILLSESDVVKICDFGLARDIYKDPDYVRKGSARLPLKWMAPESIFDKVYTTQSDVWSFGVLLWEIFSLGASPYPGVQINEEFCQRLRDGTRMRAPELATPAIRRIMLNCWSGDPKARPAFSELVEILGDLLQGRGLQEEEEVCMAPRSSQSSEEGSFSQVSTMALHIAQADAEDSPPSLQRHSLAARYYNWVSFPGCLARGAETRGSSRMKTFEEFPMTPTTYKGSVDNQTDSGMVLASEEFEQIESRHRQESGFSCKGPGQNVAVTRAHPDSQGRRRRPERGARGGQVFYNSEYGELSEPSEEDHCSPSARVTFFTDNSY

[17] = target: Vascular endothelial growth factor receptor 3 (Homo sapiens) (UniProt P35916); conditions: at 1 µM
[18] = target: Macrophage colony-stimulating factor 1 receptor (Homo sapiens) (UniProt P07333); conditions: at 0.1 µM
Macrophage colony-stimulating factor 1 receptor (Homo sapiens), sequence (P07333 whole entry): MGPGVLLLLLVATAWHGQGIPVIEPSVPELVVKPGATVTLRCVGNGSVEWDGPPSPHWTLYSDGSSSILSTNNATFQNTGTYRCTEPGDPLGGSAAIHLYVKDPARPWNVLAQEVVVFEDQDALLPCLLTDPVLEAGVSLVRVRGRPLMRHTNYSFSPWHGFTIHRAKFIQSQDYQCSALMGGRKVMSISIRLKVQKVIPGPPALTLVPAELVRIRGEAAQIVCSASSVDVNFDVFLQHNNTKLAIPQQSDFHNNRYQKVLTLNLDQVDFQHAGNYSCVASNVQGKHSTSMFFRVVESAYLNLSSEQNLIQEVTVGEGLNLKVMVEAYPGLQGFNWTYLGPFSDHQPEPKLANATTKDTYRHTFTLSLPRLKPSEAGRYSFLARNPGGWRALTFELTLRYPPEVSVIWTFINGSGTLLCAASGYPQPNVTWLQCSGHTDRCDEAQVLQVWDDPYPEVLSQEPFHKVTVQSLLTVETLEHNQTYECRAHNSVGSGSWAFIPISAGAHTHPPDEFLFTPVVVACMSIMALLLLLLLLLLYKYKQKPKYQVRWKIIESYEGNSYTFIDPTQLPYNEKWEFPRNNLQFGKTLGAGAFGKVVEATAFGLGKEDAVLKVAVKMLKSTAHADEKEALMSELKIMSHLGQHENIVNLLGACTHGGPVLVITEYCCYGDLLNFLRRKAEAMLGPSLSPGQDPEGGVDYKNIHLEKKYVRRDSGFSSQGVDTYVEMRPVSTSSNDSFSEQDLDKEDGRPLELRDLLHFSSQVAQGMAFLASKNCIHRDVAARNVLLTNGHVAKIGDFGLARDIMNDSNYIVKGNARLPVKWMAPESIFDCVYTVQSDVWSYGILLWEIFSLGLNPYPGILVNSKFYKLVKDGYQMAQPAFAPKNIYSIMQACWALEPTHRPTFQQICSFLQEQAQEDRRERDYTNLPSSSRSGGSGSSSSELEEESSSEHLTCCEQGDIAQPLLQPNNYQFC

[19] = target: Macrophage colony-stimulating factor 1 receptor (Homo sapiens) (UniProt P07333); conditions: at 1 µM
[20] = target: Tyrosine-protein kinase Fyn (Homo sapiens) (UniProt P06241); conditions: at 0.1 µM
Tyrosine-protein kinase Fyn (Homo sapiens), sequence (P06241 2-537 limits assumed): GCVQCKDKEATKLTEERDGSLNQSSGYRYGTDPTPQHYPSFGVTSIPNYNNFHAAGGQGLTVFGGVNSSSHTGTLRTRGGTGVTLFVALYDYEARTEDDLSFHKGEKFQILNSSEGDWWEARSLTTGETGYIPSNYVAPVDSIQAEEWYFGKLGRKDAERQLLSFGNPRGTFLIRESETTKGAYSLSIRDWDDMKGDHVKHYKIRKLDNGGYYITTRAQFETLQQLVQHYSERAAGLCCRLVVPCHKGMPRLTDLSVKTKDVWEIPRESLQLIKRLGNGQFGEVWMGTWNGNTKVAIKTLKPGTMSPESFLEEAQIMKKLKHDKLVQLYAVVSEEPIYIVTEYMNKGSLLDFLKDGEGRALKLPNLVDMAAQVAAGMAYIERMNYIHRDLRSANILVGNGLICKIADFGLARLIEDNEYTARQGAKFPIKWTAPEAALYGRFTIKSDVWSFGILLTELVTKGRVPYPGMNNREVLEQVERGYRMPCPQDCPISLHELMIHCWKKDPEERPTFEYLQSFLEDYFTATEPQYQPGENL

For `CCn1c(-c2nonc2N)nc2c(C#CC(C)(C)O)ncc(OCC3CCNCC3)c21`, the inhibition [1] was 99.1%, the inhibition [2] was 2.19% and the inhibition [3] was 3.24%. The inhibition [4] was 3.86%, the inhibition [5] was 3.71% and the inhibition [6] was 3.46%. It also gave an inhibition [7] of 4.94%, an inhibition [8] of 3.99% and an inhibition [9] of 3.34%. For the same molecule, the inhibition [10] was 5.3%, the inhibition [11] was 8.54% and the inhibition [12] was 4.55%. The inhibition [13] was 3.24%, the inhibition [14] was 9.22% and the inhibition [15] was 0.35%. The inhibition [16] was -2.47%, the inhibition [17] was 34.8% and the inhibition [18] was 1.63%. For the same molecule, the inhibition [19] was 1.19% and the inhibition [20] was -4.47%.
`COc1cc2c(cc1Nc1nc(Nc3ccsc3C(N)=O)c3cc[nH]c3n1)N(C(=O)CN(C)C)CCC2` gave an inhibition [1] of 9.27%, an inhibition [2] of 0.09% and an inhibition [3] of 0.97%. It also gave an inhibition [5] of 6.67%, an inhibition [6] of 1.52% and an inhibition [7] of -0.11%. For the same molecule, the inhibition [8] was 1.7%, the inhibition [9] was 9.62% and the inhibition [10] was 1.89%. It also gave an inhibition [11] of -3.87%, an inhibition [12] of 86.3% and an inhibition [13] of 97.1%. For the same molecule, the inhibition [14] was 9.22%, the inhibition [15] was 5.44% and the inhibition [18] was 55%. The inhibition [19] was 82.8% and the inhibition [20] was 2.02%.
